The text below walks through data of ChEMBL document CHEMBL3433997, “St. Jude Leishmania screening dataset” (2016).

Holding throughout (assay type): functional
Experiment [1] concerns the target Solute carrier family 2, facilitated glucose transporter member 1 (Homo sapiens) (UniProt P11166). Description: ST_JUDE_LEISH: Cytotoxicity at 2uM final concentration against transgenic Leishmania Mexicana promastigotes LmGLUT1 that are glucose transport deficient and complemented with the human glucose transporter GLUT1. Activity is measured by DNA content using SYBR green in vitro.

The target of experiment [2] is Hexose transporter 1 (Plasmodium falciparum) (UniProt O97467). Description: ST_JUDE_LEISH: Cytotoxicity at 2uM final concentration against transgenic Leishmania Mexicana promastigotes LmPfHT that are glucose transport deficient and complemented with the Plasmodium falciparum hexose transporter. Activity is measured by DNA content using SYBR green in vitro.
In experiment [3] the target is Glucose transporter (Leishmania mexicana) (UniProt O61059). In words: ST_JUDE_LEISH: Cytotoxicity at 2uM final concentration against transgenic Leishmania Mexicana promastigotes LmGT2 that are glucose transport deficient and complemented with the L. Mexicana glucose transporter 2. Activity is measured by DNA content using SYBR green in vitro.

Solute carrier family 2, facilitated glucose transporter member 1 (Homo sapiens), sequence (P11166 whole entry): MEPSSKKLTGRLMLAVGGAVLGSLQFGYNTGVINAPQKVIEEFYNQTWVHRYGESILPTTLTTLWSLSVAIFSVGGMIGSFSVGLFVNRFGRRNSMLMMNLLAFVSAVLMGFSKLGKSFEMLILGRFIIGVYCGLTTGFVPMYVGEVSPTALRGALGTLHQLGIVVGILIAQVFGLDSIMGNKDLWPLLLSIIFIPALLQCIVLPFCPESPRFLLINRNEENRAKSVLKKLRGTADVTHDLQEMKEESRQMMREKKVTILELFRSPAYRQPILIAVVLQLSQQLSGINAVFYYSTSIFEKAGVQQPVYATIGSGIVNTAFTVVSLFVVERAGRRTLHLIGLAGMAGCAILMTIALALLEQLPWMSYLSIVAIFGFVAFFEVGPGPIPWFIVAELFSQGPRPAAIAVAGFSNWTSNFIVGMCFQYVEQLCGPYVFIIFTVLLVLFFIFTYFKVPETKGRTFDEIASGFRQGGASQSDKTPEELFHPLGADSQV

In the case of `COc1cc2[nH]c(-c3ccc(O)cc3)c(C)c(=O)c2c(OC)c1OC`, the inhibition is 2.67% in experiment [1], 0.09% in experiment [2] and -2.9% in experiment [3].

For the compound `CCCCCC(C)(C)NC[C@@H](O)[C@H](Cc1ccccc1)NC(=O)c1cc(NCC)cc(N2CCCC2=O)c1`, the inhibition in experiment [1] was -0.4%; in experiment [2], 0.68%; in experiment [3], -1.82%.

On to `CC(C)(C)OC(=O)NCc1ccc(Nc2nnc(-c3ccc(OCC(=O)NCc4ccc(C(C)(C)C)cc4)c([N+](=O)[O-])c3)o2)cc1`, for which the inhibition is 2.12% in experiment [1], 1.65% in experiment [2] and -0.53% in experiment [3].

The term inhibition denotes the change of the read-out against control, counted positive when it falls.
